# Source: PubChem (several laboratories)
# PP1 inh = PP1-alpha phosphatase inhibitors, primary screen, counter-screen for PP5 inhibitor project, biochemical, fluorescence, OMFP substrate, single point; AID 2235, 2010; purified PP1alpha; inhibition, % at 6.7 µM; hit rate 0.9% among 320,000; Serine/threonine-protein phosphatase PP1-alpha catalytic subunit (Homo sapiens), P62136;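 active = inhibition above the mean inhibition of all tested compounds plus 3 SD, computed separately for each screening campaign, cut at about 15% in these data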
# STK33 kinase inh = inhibitors of purified STK33 kinase, primary screen, biochemical, ADP-Glo luminescence, homogeneous, cell-free; Serine/threonine-protein kinase 33 (Homo sapiens), Q9BYT3; MBP phosphorylation; inhibition, % at 10 µM; hit rate 0.073% among 320,000;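 active = inhibition at or above 25%, using the most active replicate where run in duplicate; inactive = inhibition below 25%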
# PP5 inh = PP5 phosphatase inhibitors, primary screen, biochemical, fluorescence | inhibition, % at 6.7 µM | Serine/threonine-protein phosphatase 5 (Homo sapiens), P53041 | purified PP5c, OMFP substrate fluorescence | hit rate 0.18% among 320,000;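 active = inhibition above the campaign's mean inhibition across all tested compounds plus 3 SD, cut at about 9.5% in these data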
# Target sequence (P53041 whole entry, looked up): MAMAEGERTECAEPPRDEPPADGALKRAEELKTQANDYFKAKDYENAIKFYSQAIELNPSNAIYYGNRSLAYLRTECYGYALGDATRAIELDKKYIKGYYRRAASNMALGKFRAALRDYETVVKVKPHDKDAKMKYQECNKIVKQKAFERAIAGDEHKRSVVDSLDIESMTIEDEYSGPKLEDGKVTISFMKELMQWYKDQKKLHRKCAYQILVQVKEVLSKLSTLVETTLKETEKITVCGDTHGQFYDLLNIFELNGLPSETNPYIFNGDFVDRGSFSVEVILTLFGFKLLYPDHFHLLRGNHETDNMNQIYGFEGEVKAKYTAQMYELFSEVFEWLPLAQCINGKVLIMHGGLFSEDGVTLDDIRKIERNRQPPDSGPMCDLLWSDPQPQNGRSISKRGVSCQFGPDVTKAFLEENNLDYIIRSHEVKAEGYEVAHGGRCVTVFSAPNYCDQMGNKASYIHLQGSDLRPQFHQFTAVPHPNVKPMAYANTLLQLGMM
# HIF act = HIF pathway transcriptional activators, primary screen, cell-based, U2OS HRE-luciferase, luminescence. activation, % at 7.5 µM (by protocol). U2OS HRE-luciferase reporter; normalized: DMSO 0%, desferrioxamine 100%. AID 1910, 2009. hit rate 0.32% among 300,000;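 active = mean activation of at least 10% of the iron chelator positive control signal, with at least half of replicates also reaching 10%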
# Dyrk1A ADPGlo = rat Dyrk1A kinase inhibitors, primary screen, biochemical, single point, plate reader. ADP-Glo luminescence, NFATc1 peptide. inhibition, % at 12.5 µM. hit rate 0.43% among 310,000. AID 504441, 2011; in the data active = inhibition above about 50%
# PP1 confirm = PP1 phosphatase inhibitors, confirmation, biochemical, fluorescence, OMFP substrate, triplicate | purified PP1alpha | hit rate 52% among 1,900 | shares compounds with PP1 inh | inhibition, % at 6.7 µM;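 active = mean PP1 inhibition above a set limit taken from the earlier primary screen, cut at about 15% in these data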
# PP5 inh counter = PP5 phosphatase inhibition by PP1 hits, confirmation, counter-screen for PP1 inhibitor project, biochemical, fluorescence, triplicate; purified PP5c, OMFP fluorescence; inhibition, % at 6.7 µM; AID 2360, 2010; hit rate 4% among 1,900; shares compounds with PP1 inh;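 active = mean PP5 inhibition over triplicate wells above about 9.5% taken from the earlier PP1 screen, limit read from the data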
# Numbers stand for hits; – = inactive; · = not tested or not shown. Rows were chosen to be rich in hits. Some 1.5% of all compounds tested hit in one or more screens of this group.
SMILES,PP1 inh,STK33 kinase inh,PP5 inh,HIF act,Dyrk1A ADPGlo,PP1 confirm,PP5 inh counter
COc1ccccc1CNC(=O)c1ccc2nc3[nH]c4ccccc4c3nc2c1,21,–,–,–,–,23,–
O=C(O)C1C2CCC(O2)C1C(=O)Nc1ccc(F)cc1 (stereo not drawn),31,–,44,–,–,–,–
Cc1cccc(N2C(=O)C(O)=C(C(=O)c3cccs3)C2c2ccc(F)cc2)n1 (stereo not drawn),–,·,–,–,–,·,·
COc1ccc(-n2c(SCC(=O)N3CCc4ccccc43)nnc2-c2c[nH]c3ccccc23)cc1,–,–,–,–,–,·,·
C#CCOCCOCCOCCNc1nc(N2CCN(C(=O)CCCCCCCCCCNC(=O)[C@H]([C@@H](C)CC)n3cc(CCCCN=C(N)N)nn3)CC2)nc(N2CCN(C(=O)CCCCCCCCCCNC(=O)[C@@H]([C@H](C)O)n3cc(C)nn3)CC2)n1,56,–,–,·,–,47,–
O=C(C[C@@H]1C/C=C/CC[C@H](Cc2ccc(F)cc2)C(=O)OC[C@@H](Cc2ccccc2)NC1=O)N[C@H](CO)Cc1ccccc1,·,–,·,·,–,·,·
Cc1cccc(C)c1-n1cccc1/C=C1\SC(=S)N(c2cccc(C(=O)O)c2)C1=O,21.8,–,–,–,–,22.7,–
CC(=O)N/N=C(\N)c1nonc1N,–,–,–,–,·,·,·
Cc1onc(-c2ccccc2)c1C(=O)NNC(=S)NC(=O)/C=C/c1cccs1,19,–,–,–,·,–,–
CCc1ccc(S(=O)(=O)/N=C2\C=C(Nc3ccc(O)cc3)C(=O)c3ccccc32)cc1,–,–,–,–,–,·,·
CCCn1c(CN2CCN(C(=O)OCC)CC2)nc2c1c(=O)n(C)c(=O)n2C,55,–,–,–,–,–,–
CCC(=O)Nc1nc2ccc([N+](=O)[O-])cc2s1,–,–,–,–,–,·,·
CCCCNc1c(NC(C)=O)c(=O)oc2ccccc12,–,–,–,–,–,·,·
CCn1c(=O)c(C(=O)NNC(=O)c2ccccc2Br)c(O)c2ccccc21,22,–,–,–,–,–,–
CCC(=O)Nc1ccc(C(=O)COC(=O)c2nc3nccc(C)n3n2)cc1,20,–,–,·,–,–,–
CSCCC(NC(=O)c1ccccc1Cl)C(=O)NCC(c1ccco1)N1CCCCC1 (stereo not drawn),45,–,–,–,–,–,–
CCN(CC(=O)Nc1ccc(NC(C)=O)cc1)CC(=O)Nc1cc(C)on1,–,–,–,·,–,·,·
Cc1ccc(CN2C(=O)C3CCCN3c3ccc(C#N)cc32)cc1 (stereo not drawn),18,–,–,–,·,–,–
Clc1cccc(-c2sc(Nc3ccccc3)n[n+]2-c2ccccc2)c1Cl,–,–,–,–,–,·,·
Cn1c(=O)c(C(=O)NNC(=O)c2ccccc2Br)c(O)c2ccccc21,20,–,–,–,–,–,–
CC(C)c1nnc(NC(=O)COc2ccc3c(c2)OCO3)s1,–,–,–,–,–,·,·
Nc1ccc(S(=O)(=O)Nc2nccc(/C=C/c3ccc(Cl)cc3Cl)n2)cc1,19,–,–,·,–,21,–
Cc1cc(C)c(C)c(S(=O)(=O)NCC(=O)Nc2ccccc2F)c1C,·,·,·,–,–,·,·
Cc1ccc(-n2c(C)cc(-c3csc(N)n3)c2C)cc1,19,–,–,–,–,–,–
O=C(O)C1C2CCC(O2)C1C(=O)Nc1cccc(F)c1 (stereo not drawn),55,–,52,–,·,–,17
SMILES,PP1 inh,STK33 kinase inh,PP5 inh,HIF act,Dyrk1A ADPGlo,PP1 confirm,PP5 inh counter
COc1ccc(N2CCN(C(=O)c3ccc(N(C)S(=O)(=O)c4ccc(C)cc4)cc3)CC2)cc1,–,–,–,–,–,·,·
O=C(Nc1ccc(Oc2ccc3c(c2)C(=O)N(c2ccc(O)cc2)C3=O)cc1)c1cccs1,22,–,–,–,–,–,–
Cc1nnc(NC(=O)c2ccc(S(=O)(=O)N(C)Cc3ccccc3)cc2)o1,37.6,–,–,–,–,30.3,–
CC1=C(C(=O)Nc2ccccc2)C(c2ccco2)C(C#N)=C(SCc2ccccc2)N1 (stereo not drawn),23,–,–,–,·,–,–
Cc1ccc(O)c(-c2cc(C(=O)Nc3ccc(S(=O)(=O)N4CC(C)OC(C)C4)cc3)[nH]n2)c1 (stereo not drawn),–,–,–,–,–,·,·
CCOc1ccc(-c2nnc(Nc3ccc(OC)c(C(=O)N4CCCCC4)c3)c3ccccc23)cc1,–,–,–,–,–,·,·
CC(C)CCNC(=O)c1cn(C)c2ccc(S(=O)(=O)N3CCCC3)cc2c1=O,–,–,–,–,–,·,·
COc1cccc2sc(N(CCCN(C)C)C(=O)c3ccc(S(=O)(=O)N4CCc5ccccc5C4)cc3)nc12,–,–,–,–,–,·,·
CSc1nsc(SCC(=O)Nc2nc3ccc(C)cc3s2)n1,25.9,–,–,–,–,18.7,–
c1ccc(-c2nc(NCc3ccco3)c3ccccc3n2)nc1,26,–,–,–,–,24,–
Cc1sc2ncnc(SCc3ccc(C(=O)O)cc3)c2c1C,–,·,–,–,–,·,·
O=C(N/N=C/c1cccnc1)c1cccc(NC(=O)c2cccc(Br)c2)c1,–,–,–,–,–,·,·
C[C@H](NC(=O)c1nc[nH]c1C(=O)N[C@@H](CCCCNC(=O)OC(C)(C)C)C(=O)OC(C)(C)C)C(=O)OCc1ccccc1,–,–,–,–,–,·,·
Cc1ccc(Nc2c(-c3ccccn3)nc3cccc(C)n23)cc1,39.7,–,–,56.3,·,50.0,–
Cc1ccc(Nc2nc(NCc3ccco3)c3ccccc3n2)cc1,20,–,–,–,–,–,–
O=C(CSCc1cc(=O)[nH][nH]1)Nc1ccc(F)cc1,–,–,–,–,–,·,·
O=c1cc(-c2c(O)c3ccccc3n(Cc3ccccc3)c2=O)[nH][nH]1,29,–,–,–,–,–,–
CC(=O)c1cccc(S(=O)(=O)N2CCCC(c3nc4c(nnn4Cc4cccc(Cl)c4)c(=O)[nH]3)C2)c1 (stereo not drawn),20,–,–,–,–,15,–
O=C(CS(=O)(=O)c1ccccc1Cl)N1CCOCC1,–,–,–,–,·,·,·
